Assay results from PubChem BioAssay AID720582 (The Scripps Research Institute Molecular Screening Center, 2013).
About 2,300 (0.62%) of roughly 370,000 compounds were called active. This excerpt belongs to a sample that is enriched for actives. A number with no mark means an inactive call.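 Rule for the calls: active = inhibition above a per-campaign cutoff equal to the mean of compounds falling between control-based bounds plus 3 SD (cut at about 20% in these data); inactive = the rest.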

Target: Disintegrin and metalloproteinase domain-containing protein 10 (Homo sapiens) (UniProt O14672)
Test: human ADAM10 inhibitors, primary screen, biochemical, QFRET, HTS (AID 720582);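 note: 0% = DMSO wells while the 100% control is not disclosed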
Details: recombinant ADAM10, EDANS/DABCYL FRET peptide cleavage, 3 h; at 7 µM; hits give high values

Sequence of Disintegrin and metalloproteinase domain-containing protein 10 (Homo sapiens) (O14672 214-748 limits assumed): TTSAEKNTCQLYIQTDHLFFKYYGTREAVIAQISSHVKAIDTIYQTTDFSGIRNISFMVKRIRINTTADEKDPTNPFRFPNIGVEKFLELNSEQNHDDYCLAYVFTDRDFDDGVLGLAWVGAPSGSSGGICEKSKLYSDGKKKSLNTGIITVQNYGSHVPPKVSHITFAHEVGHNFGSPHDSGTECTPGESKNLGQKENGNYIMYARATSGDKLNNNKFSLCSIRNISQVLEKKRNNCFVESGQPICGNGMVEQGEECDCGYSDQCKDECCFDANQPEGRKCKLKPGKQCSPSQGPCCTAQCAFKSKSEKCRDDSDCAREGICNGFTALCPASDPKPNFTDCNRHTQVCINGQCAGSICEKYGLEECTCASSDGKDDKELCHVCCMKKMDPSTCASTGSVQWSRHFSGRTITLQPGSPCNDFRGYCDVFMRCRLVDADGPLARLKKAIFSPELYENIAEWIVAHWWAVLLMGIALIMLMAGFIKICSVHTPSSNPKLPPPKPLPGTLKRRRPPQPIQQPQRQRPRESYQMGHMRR

| SMILES | inhibition |
| --- | --- |
| O=C(COC(=O)Cc1c[nH]c2ccccc12)NCCc1ccccc1 | 7.22% |
| COc1ccc(C(CCN(Cc2ccc(OC)c(OC)c2)C(=O)CCl)c2ccccc2)cc1 (centres undefined) | 28% (active) |
| N#Cc1nc(Cc2cccc3ccccc23)oc1NCc1ccc2c(c1)OCO2 | 22.7% (active) |
| C=CCn1c(SCC(N)=O)nnc1-c1ccccc1OC | -8.66% |
| O=S(=O)(c1ccc(Br)cc1)c1nc(-c2ccccc2)oc1NCc1cccnc1 | 4.12% |
| Cc1ccc(O)c(-c2cc(C(=O)NCc3ccccc3)[nH]n2)c1 | 12.6% |
| Cc1ccc(NC(=S)NNC(=O)CSc2nnc(SCc3ccccc3Cl)s2)cc1 | 17.8% |
| C=CCN1C(=O)[C@H](CC(=O)NCCCN2CCCC2=O)[C@@]2(C(=O)OCC)CCCC=C12 | -5.84% |
| O=C(c1cccc(C(F)(F)F)c1)N1CC[C@H]2[C@H](CCCN2Cc2cc(F)cc(F)c2)C1 | -2.92% |
| CCCC(=O)Nc1cccc(NC(=S)NC(=O)C(C)Oc2ccc(Cl)cc2Cl)c1 (centres undefined) | 6.41% |
| COc1ccc(N2CCN(CCNS(=O)(=O)c3ccc(Cl)s3)CC2)cc1 | 0.29% |
| Cc1ccc(C)c(NS(=O)(=O)c2ccc(OCC(=O)NCc3cccnc3)cc2)c1 | 5.13% |
| CC(=O)N1CCc2cc(S(=O)(=O)NCCC(=O)N3CCCC3)ccc21 | -14% |
| O=C(CCCCCN1C(=O)C2C3C=CC(C3)C2C1=O)Nc1ccccn1 (centres undefined) | 2.11% |
| O=C(/C=C/c1ccc(F)cc1)NC(=S)NNC(=O)c1cccnc1 | 22.8% (active) |
| Cc1c(C=O)c2ccccc2n1CCOc1ccccc1 | 10.4% |
| CC(CCN1CCC(C(O)(c2ccccc2)c2ccccc2)CC1)Oc1ccc([N+](=O)[O-])cc1Cl (centres undefined) | 14.3% |
| N#Cc1nc(COc2ccc(-c3ccccc3)cc2)oc1NCc1cccnc1 | 23.1% (active) |
| O=C(NN1C(=O)C2C3C=CC(O3)C2C1=O)c1ccccc1 (centres undefined) | 1.76% |
| CCCCCc1c(-c2cccc(Br)c2)ncn1CCc1ccccc1OC | -0.06% |
| COC(=O)[C@@]12C[C@@H](CC(=O)NCCCCc3ccccc3)C(=O)N(CCc3ccc(OC)c(OC)c3)C1=CCC(C)(C)C2 | 20.4% (active) |
| S=c1[nH]ccn1-c1ccc(Cl)cc1 | -2.53% |
| COc1ccc([C@@H]2[C@@H]3C(=O)N(C(C)(C)C)C(=O)[C@@H]3[C@]3(Cc4ccccc4)C(=O)N(c4cccc(Br)c4)C(=O)N23)cc1 | 33.4% (active) |
| CSc1ccc(C=Nn2c(-c3ccc(F)cc3)n[nH]c2=S)cc1 | -11.4% |
| c1ccc(C2CNCc3c2ccc2ccccc32)cc1 (centres undefined) | -2.76% |
| COc1ccccc1C(=O)CSc1nnc(-c2ccccn2)n1-c1ccccc1 | -1.9% |
| N#C/C(=C\c1cccnc1)C(=O)Nc1ccc(SC(F)F)cc1 | 9.34% |

| SMILES | inhibition |
| --- | --- |
| O=C(CNC(=O)c1ccc(Cl)cc1Cl)NCC(=O)Nc1ccccc1N1CCOCC1 | 83.6% (active) |
| Cc1ccc(C)c(NC(=S)NNC(=O)c2csc(C)c2)c1 | 24.9% (active) |
| C=CCC[C@H](Cc1ccc(F)cc1)C(=O)OC[C@@H](Cc1c[nH]c2ccccc12)NC(=O)[C@H](CC=C)CC(=O)N[C@H](CO)Cc1ccccc1 | 0.78% |
| COc1cccc(C2=CC(=O)C[C@H](c3ccc(OC)c(OC)c3)C2)c1 | 1.42% |
| COc1ccc(CCNC(=O)CSc2nc3c([nH]2)c(=O)n(C)c(=O)n3C)cc1 | -8.76% |
| C=C(C)C#CC(Cc1ccccc1)N(CC1CC1)/C(N)=N/C(=O)OCc1ccccc1 (centres undefined) | -71.4% |
| O=S1(=O)c2ccc(Br)cc2OC[C@H](Cc2ccccc2)N1Cc1cn(Cc2ccccc2)nn1 | -9.49% |
| COc1ccc(Cl)cc1NC(=O)COC(=O)c1ccc(Br)o1 | -6.92% |
| O=C(OC12CCCN(C1)/C(=C/c1ccccc1)C2)c1ccco1 (centres undefined) | 8.44% |
| O=C(C[C@H]1C(=O)N(c2ccc(F)c(F)c2)C[C@@H]1Cc1ccccc1)Nc1ccccc1 | 23.2% (active) |
| O=C(NCCc1c[nH]c2ccc(Cl)cc12)c1ccc([N+](=O)[O-])cc1 | -1.95% |
| Cc1csc(NC(=O)CSc2nnc(-c3cccnc3)o2)n1 | -10.7% |
| COc1cccc(Cn2cc(COC(=O)Nc3ccc(F)cc3)nn2)c1 | 3.55% |
| Cc1ccc(NS(=O)(=O)c2ccc(C)c(NC(=O)COc3ccc4ccccc4c3)c2)c(C)c1 | 21.2% (active) |
| O=S1(=O)c2ccc(N3CCN(Cc4ccccc4F)CC3)cc2Oc2ccccc2CN1Cc1cn(Cc2ccc(Cl)cc2)nn1 | 7.21% |
| COc1cc(/C=C/C(=O)n2cnc3ccccc32)cc(OC)c1OC | -59.7% |
| O=C(Cc1ccc(Cl)c(Cl)c1)Nc1ccc(SC(F)F)cc1 | 24.6% (active) |
| O=C(C1CCCN1S(=O)(=O)c1ccccc1)N1CCc2ccccc2C1 (centres undefined) | 5.1% |
| O=C(NCCc1ccc(Cl)cc1Cl)c1cc([N+](=O)[O-])c[nH]c1=O | 20.1% (active) |
| c1cncc(CNc2ccnc(-c3ccc4c(c3)OCO4)n2)c1 | -4.61% |
| Nn1c(SCC(=O)N2c3ccccc3Sc3ccccc32)nnc1-c1n[nH]c2c1CCC2 | -5.44% |
| CNC(=O)c1[nH]cnc1C(=O)N[C@@H](CC(C)C)C(=O)OCc1ccccc1 | -0.66% |
| O=S(=O)(c1ccccc1)c1nc(-c2ccccc2F)oc1NCc1cccnc1 | 12.6% |
| COc1cccc(C2CC(c3cccs3)=NN2C(=O)CSC2=NCCS2)c1OC (centres undefined) | -3.83% |
| O=C(NC1CCC1)c1ccc(C#CC2CC2)cn1 | -7.03% |
| Cc1c(C(C)c2ccccc2O)[nH]c2ccccc12 (centres undefined) | 11.8% |
| O=C(c1ccncc1)N1CC[C@H]2[C@H](CCCN2Cc2ccc(F)cc2)C1 | -25.2% |

| SMILES | inhibition |
| --- | --- |
| COCCCNC(=O)C[C@H]1C[C@@]2(C(=O)OC)C(=C[C@H](C(C)(C)C)O[C@@H]2C)N(Cc2ccc(Cl)cc2Cl)C1=O | 8.61% |
| O=C(CC(O)(C(F)(F)F)C(F)(F)F)Nc1ccc(Cl)c(Cl)c1 | 23.7% (active) |
| O=C(CSc1nnc(COc2ccccc2)n1Cc1ccco1)c1ccc2ccccc2c1 | 9.91% |
| COC(=O)[C@H](C(C)C)N1CCc2nnn(Cc3ccc(C)cc3)c2-c2ccccc2S1(=O)=O | 5.83% |
| CN(C)c1ccc(NC(=S)N(CCc2ccccc2)C2CC(=O)N(c3c(Cl)cccc3Cl)C2=O)cc1 (centres undefined) | 11.2% |
| COc1ccc(C(=O)OCCN2CCN(C3CN(Cc4cn(Cc5ccccc5F)nn4)S(=O)(=O)C3)CC2)cc1OC (centres undefined) | -2.27% |
| COc1ccccc1NS(=O)(=O)c1ccc(C)c(C(=O)NNC(=O)c2csc(N3CCOCC3)n2)c1 | 8.51% |
| Cc1cc(=O)[nH]c(SCC(=O)Nc2ccc(Cl)cc2C)n1 | -0.31% |
| COC[C@@H]1CCCN1c1ccc2c(c1)O[C@H](C)CCN(C1CC1)S2(=O)=O | -3.66% |
| CCOc1ccc(NC(=O)COc2ccc(S(=O)(=O)N3CCCC3)cc2)cc1 | 4.99% |
| COc1ccc(C2Nc3ccccc3C(=O)N2Cc2cccs2)cc1COc1c(C)cccc1C (centres undefined) | -298% |
| O=C(C(=O)N1CCC(CNS(=O)(=O)Cc2ccccc2)CC1)c1cc2ccccc2o1 | 0.44% |
| Cc1ccc(S(=O)(=O)c2c(COC(=O)c3cccc(Cl)c3)c(-c3ccccc3)nn2C)cc1 | 4.59% |
| O=[N+]([O-])c1cccc(S(=O)(=O)N2CCCCCC2)c1 | -4.84% |
| COc1cc(Cl)cc(C2NC(=O)NC(C)=C2C(=O)NCc2ccccc2)c1O (centres undefined) | -4.94% |
| COc1ccc(Cl)cc1NC(=O)CN(C)C(=O)CCCc1c[nH]c2ccccc12 | 56.1% (active) |
| O=C(c1cccs1)n1nc(NCc2ccccc2)nc1NCc1ccccc1 | -4.16% |
| NS(=O)(=O)c1ccc(CCNC(=O)c2ccc(Cl)cc2[N+](=O)[O-])cc1 | -0.8% |
| O=C(Nc1ccc(Cl)c(Cl)c1)N1CC=C(c2ccccc2)CC1 | -19.8% |
| COC(=O)[C@]12C[C@H](CC(=O)NCc3cccs3)C(=O)N(CCc3ccc(OC)c(OC)c3)C1=C[C@H](C(C)C)O[C@@H]2C1CC1 | -6.09% |
| CC(N=Cc1nc(-c2ccccc2)oc1O)c1ccccc1 (centres undefined) | 21% (active) |
| Cc1cc(C)n2ncc(C(=O)Nc3ccc4c(c3)OCCO4)c2n1 | -3.85% |
| O=C(COC(=O)COc1ccccc1F)Nc1cccc(S(=O)(=O)N2CCCCC2)c1 | -11.9% |
| O=C(CN1CCCc2ccccc21)NCc1ccc(F)cc1 | 1.16% |
| Cc1cc(C)cc(NC(=O)N2CCC(N(C)CCC(C)C)CC2)c1 | 3.06% |
